Data: PubChem BioAssay AID1508602 (The Scripps Research Institute Molecular Screening Center, 2020)
Among all 650,000 compounds or so, about 6,800 (1%) were called active. No stated cut-off is given here; in the data, active means activation above about 4.9%; inactive means the rest. Shown is part of a subset that was picked to be rich in actives.

The compounds below were run against G-protein coupled receptor 151 (Homo sapiens) (UniProt Q8TDV0) (assay: activates the human receptor GPR151, primary screen, cell-based, PathHunter beta-arrestin, luminescence (AID 1508602;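 further: 0% = median of compound wells and 100% = cells with positive control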)). Conditions: PathHunter beta-arrestin GPR151 cells, at 11.2 µM, stronger effect = higher value.
G-protein coupled receptor 151 (Homo sapiens), sequence (Q8TDV0 whole entry, looked up): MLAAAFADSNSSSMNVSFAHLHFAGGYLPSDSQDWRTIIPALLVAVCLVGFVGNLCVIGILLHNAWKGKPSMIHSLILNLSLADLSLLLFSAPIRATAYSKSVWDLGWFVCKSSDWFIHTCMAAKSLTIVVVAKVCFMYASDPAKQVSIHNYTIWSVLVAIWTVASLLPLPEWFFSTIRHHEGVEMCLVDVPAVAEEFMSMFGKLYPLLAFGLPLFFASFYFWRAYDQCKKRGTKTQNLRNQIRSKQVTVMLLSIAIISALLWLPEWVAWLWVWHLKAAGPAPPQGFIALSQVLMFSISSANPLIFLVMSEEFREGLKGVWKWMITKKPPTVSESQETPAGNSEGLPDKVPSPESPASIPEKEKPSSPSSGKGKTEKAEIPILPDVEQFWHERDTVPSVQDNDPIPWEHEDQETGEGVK
In the case of CCCOC(=O)C1=C(C)NC(=O)NC1c1ccccc1 (configuration not stated), the activation was -1.76% (inactive). In the case of S=C(S)NCCc1c[nH]c2ccccc12, the activation was -0.43% (inactive). With Cc1ccnc(-n2c(=O)c3cc4c(=O)n(-c5cc(C)ccn5)c(=O)c4cc3c2=O)c1 the activation was -0.463% (inactive). Cc1ccc(S(=O)(=O)N/N=C/c2ccc(N(C)C)c(Br)c2)cc1 was tested, and the activation was -1.16% (inactive). For COc1cc(Nc2cc(N3CCN(c4ccc(F)cc4)CC3)c3noc4c3c2C(=O)c2ccccc2-4)cc(OC)c1OC, the activation was 5.65% (active). In the case of COC(=O)/C=C1/C(=O)Nc2ccccc21, the activation was -0.452% (inactive). With CCC(C)OC(=O)C1=C(C)NC2=C(C(=O)CC(c3ccccc3)C2)C1c1ccccc1OCc1ccccc1 (configuration not stated) the activation was 1.93% (inactive). With CC1=C(C(=O)OCc2ccc3c(c2)OCO3)C(c2ccc(Cl)c(Cl)c2)NC(=O)N1 (configuration not stated) the activation was -0.562% (inactive). Cc1nnc(C)n1/N=C/c1ccc(Br)cc1 was tested, and the activation was 0.537% (inactive). CC12c3ccccc3C(c3ccccc31)C1C(=O)N(c3cccc(C(F)(F)F)c3)C(=O)C12 (configuration not stated) was tested, and the activation was 1.26% (inactive). For CCNc1nc(NC(C)C)nc(OCCOC(=O)c2ccccc2)n1, the activation was 1.89% (inactive). For NC(=O)c1c(NC(=S)NC(=O)c2ccccc2)sc2c1CCCCCC2, the activation was -0.485% (inactive). With O=C(Cn1c(NCCCO)nc2ccccc21)c1ccccc1 the activation was -1.59% (inactive). O=C(Nc1ccc(F)c(Cl)c1)/C(=C/c1cccc([N+](=O)[O-])c1)NC(=O)c1cccs1 was tested, and the activation was 0.762% (inactive). For CCCNc1nc(N2CCOCC2)nc2cc(OC)c(OC)cc12, the activation was -0.145% (inactive). For Cc1cccc(NC(=O)CSc2nc3[nH]ncc3c(=O)[nH]2)c1, the activation was 5.01% (active). For CC(=O)c1c(C)[nH]c(C(=O)N2CCN(c3ccc(Cl)cc3)CC2)c1C, the activation was 5.19% (active). In the case of N#Cc1ccccc1CSc1nc2ccccc2o1, the activation was -1.07% (inactive). COCCNC(=O)CCCNC(=O)Cn1cnc2sc(C)c(C)c2c1=O was tested, and the activation was 1.23% (inactive). In the case of O=C1CCC(=O)NCC(=O)NCCOCCNC(=O)CN1, the activation was -0.231% (inactive). In the case of CC1CCCC(NCc2c(C(=O)O)n(Cc3ccc(Cl)cc3)c3ccccc23)C1C (configuration not stated), the activation was 7.5% (active). For CCc1ccc(-c2nc(CSCC(=O)NC(C)(C)C)c(C)o2)cc1, the activation was -0.321% (inactive). In the case of COc1ccc(-c2nnc(SCC(=O)NC(N)=O)o2)cc1, the activation was 0.906% (inactive). With C/C(=N\Nc1nc2c(c(=O)[nH]c(=O)n2C)n1CC(C)O)c1ccc(O)cc1 (configuration not stated) the activation was -2.73% (inactive). In the case of C/C(N)=C1\C(=O)C(=O)N(C)C1c1ccccc1 (configuration not stated), the activation was -1.33% (inactive). With CCCOc1ccc(-c2ccc(-c3noc(-c4ccc(OCC)cc4)n3)cc2)cc1 the activation was -1.32% (inactive). For COc1cc(Br)cc(/C=N/NC(=O)c2cc(-c3ccccc3)n[nH]2)c1O, the activation was 3.1% (inactive). In the case of CCC(C)NC(=O)c1sc2nc(C)nc(N3CCCCC3)c2c1C (configuration not stated), the activation was 2.24% (inactive). O=C(Cc1cccs1)NCCC1=CCCCC1 was tested, and the activation was 9.81% (active). With O=C1CC[C@@H](CN(Cc2ccccn2)Cc2nc(-c3ccc4c(c3)OCO4)no2)N1 the activation was -0.5% (inactive). With Cn1c(=O)c2c(nc(SCC(=O)O)n2Cc2ccc(F)cc2)n(C)c1=O the activation was 8.98% (active). In the case of COC(=O)C1(C)NC(c2ccc(C)cc2)C2C(=O)N(c3ccc(F)cc3)C(=O)C21 (configuration not stated), the activation was -0.111% (inactive). In the case of CC(O)Cn1c(N(C)C)nc2c1c(=O)[nH]c(=O)n2C (configuration not stated), the activation was -0.989% (inactive). O=C(C1CC12CCN(Cc1c(F)cccc1F)CC2)N1CCN(Cc2ccccc2)CC1 (configuration not stated) was tested, and the activation was -0.828% (inactive). CCc1ccc(CN2CCc3nnc(-c4ccccc4)n3CC2)o1 was tested, and the activation was -0.804% (inactive). In the case of N#Cc1c(SCC(=O)Nc2ccc(Br)cc2)nsc1SCC(=O)Nc1ccc(Br)cc1, the activation was -0.245% (inactive). With O=C(Nc1cccc(-c2nnc3n2CCCCC3)c1)c1ccc(=O)n(Cc2ccccc2)n1 the activation was -1.56% (inactive). COc1ccccc1C(=O)N/C(=C/c1ccc2c(c1)OCO2)C(=O)N1CCCCC1 was tested, and the activation was 0.0614% (inactive). For CC(C)NC(=O)c1sc(=S)n2c1[nH]c(=O)c1ccc(C(=O)NCCN(C)C)cc12, the activation was 1.68% (inactive). In the case of CCc1cc(C(=O)N2CCCCC2C)cs1 (configuration not stated), the activation was 1.3% (inactive). With CC(=O)N(c1nc(C=O)cs1)c1ccccc1F the activation was 1.55% (inactive). For Cc1ccc(Cl)cc1NC(=O)C1CC(=O)c2ccccc21 (configuration not stated), the activation was 0.739% (inactive). O=C(CSc1ccc(F)cc1)Nc1cccc2ccccc12 was tested, and the activation was 7.44% (active). In the case of COc1ccc(Cn2ccnc2SCC(=O)NCc2ccco2)cc1, the activation was 0.251% (inactive). For OC(COc1ccccc1F)CN1CCOCC1 (configuration not stated), the activation was 0.198% (inactive). For Cc1cccc(NC(=O)CCn2c(=O)oc3ccccc32)c1, the activation was -0.466% (inactive). In the case of CCOC(=O)c1cccc(NC(=O)CCCOc2ccc(OC)cc2)c1, the activation was 5.63% (active). For CCOc1ccc(NC(=O)N2CCN(CC)CC2)cc1, the activation was 5.53% (active). In the case of Cc1nc(SCC(=O)Nc2cccc3ccccc23)n[nH]1, the activation was -0.295% (inactive). In the case of O=C(/C=C/c1cccc([N+](=O)[O-])c1)Nn1c(-c2cccs2)nc2ccccc2c1=O, the activation was 1.05% (inactive). With O=S(=O)(c1cccs1)N1CCc2nc(-c3cccnc3)nc(N3CCCCC3)c2C1 the activation was 0.747% (inactive). CC(=O)Nc1nnc(CCOCC(C)OCCc2nnc(NC(C)=O)s2)s1 (configuration not stated) was tested, and the activation was 5.04% (active). CCn1cc(CNC(=S)Nc2cc(OC)ccc2OC)cn1 was tested, and the activation was -1.23% (inactive). CCOc1ccc(OCCOCCN2CC(C)OC(C)C2)cc1 (configuration not stated) was tested, and the activation was -1.18% (inactive). In the case of COc1ccc(C(=O)COC(=O)c2ccc3ccccc3n2)c(OC)c1, the activation was -0.989% (inactive). In the case of CCC1C(=O)NCCN1Cc1ccc2c(c1)CN(Cc1c[nH]c3ccccc13)CCO2 (configuration not stated), the activation was 5.37% (active). COc1cccc(-c2nnc(NC(=O)CSc3ccccc3)o2)c1 was tested, and the activation was 9.1% (active). CCNc1nc2ccc(C(=O)Nc3ccc(NC(C)=O)cc3)cc2s1 was tested, and the activation was -3.46% (inactive). With COc1ccc(C(=O)C2CCN(CC(N)=O)CC2)cc1 the activation was -1.68% (inactive). O=C(c1ccc(Cl)cc1)N1CCCC1 was tested, and the activation was -0.435% (inactive). CN(C)S(=O)(=O)c1cccc(C(=O)N2CCCc3ccccc32)c1 was tested, and the activation was 1.08% (inactive). For CCCN(CCC)C(=O)c1cc2cccc(OC)c2oc1=O, the activation was 2.62% (inactive). CCOC(=O)c1sc(NC(=O)CSc2ncccn2)c(C#N)c1C was tested, and the activation was 4.97% (active). For CC1=NN(c2cccc(Cl)c2)C(=O)/C1=C\c1ccc(F)cc1, the activation was -0.302% (inactive). In the case of O=C(Nc1ccc(N2CCCC2=O)cc1)c1cncc(Br)c1, the activation was 5.11% (active). Cc1cc(Cl)ccc1OCc1nc(-c2ccccc2)no1 was tested, and the activation was 1.48% (inactive). In the case of O=S(=O)(NCC(c1cccnc1)N1CCN(c2ccccc2)CC1)c1ccc(F)cc1 (configuration not stated), the activation was -1.39% (inactive). COCCn1c(C)cc(C(=O)CSc2nnc(-c3ccccc3)o2)c1C was tested, and the activation was 9.35% (active). COc1cc(/C=N/n2nnnc2N)ccc1OCCC(C)C was tested, and the activation was 1.35% (inactive). With CC(C)N1CCc2c(sc(NC(=O)Cc3ccccc3)c2C#N)C1 the activation was 4.91% (active). For CC1(C)C(=O)C2(C(=O)Nc3cccc(C(F)(F)F)c3)CCC1C2 (configuration not stated), the activation was -0.111% (inactive). In the case of O=C(NC(c1ccccc1)C(C(=O)c1ccccc1)C(=O)c1ccccc1)OCCc1ccccc1 (configuration not stated), the activation was -0.699% (inactive). In the case of COc1ccc(S(=O)(=O)N(C)CC(=O)Nc2cccc(C(F)(F)F)c2)cc1OC, the activation was 1.26% (inactive). With CCOC(=O)c1c(NC(=O)COC(=O)C(C)c2c(F)c(F)cc(F)c2F)sc2c1CCCC2 (configuration not stated) the activation was 1.7% (inactive). Cc1ccc(C2=N/C(=C\c3cccc(Cl)c3)C(=O)O2)cc1 was tested, and the activation was -1.7% (inactive). CC(=O)N1CCc2c(sc(NC(=O)CCS(=O)(=O)c3ccccc3)c2C#N)C1 was tested, and the activation was -0.234% (inactive). With Cc1nc(=S)[nH]c(C)c1CCC(=O)O the activation was 0.381% (inactive). With COC(=O)c1ccc2c(=O)n(CCN3CCOCC3)c(SCc3cc(C(C)=O)ccc3OC)nc2c1 the activation was -0.152% (inactive). CC(C(=O)NCc1ccc(F)cc1)n1c2ccccc2c2cn[nH]c(=O)c21 (configuration not stated) was tested, and the activation was 0.149% (inactive). For COCCNc1nc2nonc2nc1N(C)Cc1ccncc1C, the activation was 8.73% (active). For Cc1cc(NC(=O)CSc2nc(=O)cc(N)n2-c2ccc(F)cc2)no1, the activation was -0.189% (inactive). With COc1cccc(-c2nnc(SCC(=O)NCc3ccccc3)o2)c1 the activation was -0.0263% (inactive). In the case of CCCC(=O)Oc1ccc2c(-c3ccccc3)cc(=O)oc2c1, the activation was 1.03% (inactive). With COc1ccc(CCNC(=S)NCc2cc(C)n(C)n2)cc1OC the activation was 14.1% (active). In the case of NS(=O)(=O)c1cccc(S(=O)(=O)c2ccc(Br)cc2)c1, the activation was 1.39% (inactive). COc1ccccc1C(=O)CN1CCN(S(=O)(=O)c2ccc(Cl)cc2)CC1 was tested, and the activation was 1.49% (inactive). For COc1ccc2nc(/C(C#N)=C\c3cc4c(cc3OC)OCO4)[nH]c2c1, the activation was 5.68% (active). In the case of CCN(CC)C(=O)C1CCCN(c2cc(Nc3ccccc3)nc(N)n2)C1 (configuration not stated), the activation was 1.77% (inactive). For COc1ccc(CCNc2nc(-c3ccccc3)nc3c2ncn3C2CCCCC2)cc1, the activation was 0.405% (inactive). O=C(NCCCN=C1NS(=O)(=O)c2ccccc21)c1ccc(Cl)c(Cl)c1 was tested, and the activation was -0.637% (inactive). For CC(C)CNC(=O)C(C)N(c1ccccc1)S(C)(=O)=O (configuration not stated), the activation was 1.91% (inactive). For COc1ccc(O)c(C(=O)/C=C/c2ccc(F)cc2)c1, the activation was -1.75% (inactive).
